# Reference: PubChem BioAssay AID651871 (Sanford-Burnham Center for Chemical Genomics, 2012)
# Several values for one entry are separate records, joined by “and”; a condition that tells them apart may be missing. Equal values may be shown once.
# Tested on: H9c2
# Test: protection of cardiomyocytes from stress damage, SAR follow-up, cell-based, panel, H9c2 and HL-1, ATP luminescence, set 2 (AID 651871);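 further: cells exposed to stressor for 2 h before ATP readout; reference of the scale not given here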
# Settings: H9c2/HL-1 cardiomyocytes, 2-deoxyglucose stress, with 2-deoxyglucose; run 2, at 79 µM (top of the series)
row,Compound,activity (protection/inhibition)
1,COc1ccc2nc(-c3cc(OC)c(OC)c(OC)c3)cc(C(=O)NCC(=O)Nc3ccc(C(C)=O)cc3)c2c1,82.4%
2,COc1ccc2c(c1OC)C(=O)N1c3ccccc3C(=O)N(Cc3cccc(Cl)c3Cl)C21 (stereo not drawn),53% and 81.7% and -4.06%
3,CCOC(=O)c1cccc(NC(=O)CNC(=O)c2cc(-c3cc(OC)c(OC)c(OC)c3)nc3ccccc23)c1,78.5%
